Our source for the binding signal values is article PMC5515408, “Sequence-specific DNA binding by MYC/MAX to low-affinity non-E-box motifs”.

Over roughly 5,000 sequences, “log2 normalized fluorescence” has its median near 0.089; the highest 2% begin near 0.81. The entries come from a sample that favours the highest values as a whole.

Sequence of MYC (p64);MAX (p21), in MYC:MAX (P01106 16-454, chain 1 of 2): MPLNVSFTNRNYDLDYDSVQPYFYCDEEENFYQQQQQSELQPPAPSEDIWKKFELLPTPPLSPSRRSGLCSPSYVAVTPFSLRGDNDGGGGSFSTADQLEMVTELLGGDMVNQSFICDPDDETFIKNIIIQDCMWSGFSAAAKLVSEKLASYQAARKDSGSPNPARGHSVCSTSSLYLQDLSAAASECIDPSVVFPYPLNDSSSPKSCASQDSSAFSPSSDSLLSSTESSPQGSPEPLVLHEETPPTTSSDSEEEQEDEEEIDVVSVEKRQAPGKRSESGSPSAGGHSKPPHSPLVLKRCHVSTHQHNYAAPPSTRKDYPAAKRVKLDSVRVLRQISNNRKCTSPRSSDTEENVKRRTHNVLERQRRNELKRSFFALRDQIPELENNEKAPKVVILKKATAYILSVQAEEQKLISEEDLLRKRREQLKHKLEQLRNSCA
Sequence of MYC (p64);MAX (p21), in MYC:MAX (P61244 other isoform, or with tags, fused parts or gaps |, chain 2 of 2): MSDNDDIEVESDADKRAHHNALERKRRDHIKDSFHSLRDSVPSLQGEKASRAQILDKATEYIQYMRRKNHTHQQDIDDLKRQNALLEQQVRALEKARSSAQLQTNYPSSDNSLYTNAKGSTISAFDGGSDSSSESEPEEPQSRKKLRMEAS

This assay addresses MYC (p64);MAX (p21), in MYC:MAX (human;human, UniProt P01106-1;P61244-2 1-439;1-151, |). As to the kind of experiment: protein-binding microarray (anti-MAX antibody); PBM: 15 mM Tris-HCl pH 7.5, 100 mM KCl, 0.075% NP40, 7.5 mM beta-mercaptoethanol, 375 ng/ul BSA, 8 ng/ul poly(dA-dT):(dA-dT), 550 ng complex, 60 min, room tempe; high values mean tight binding. The settings on record: protein: recombinant;recombinant; tags: 6xHis;6xHis; copies: 1;1; label: 3' end of printed strand (linker) attached to glass slide; dsDNA, one strand shown. An outline of the steps: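 For each of ~5000 unique double-stranded 12-nt sequences, spotted in triplicate on a custom Agilent glass array, binding of His-tagged human MYC:MAX or MAX:MAX dimers is reported as log2 normalized fluorescence. The dimers (550 ng, E. coli-expressed) were incubated for 60 min at room temperature in Tris-KCl buffer, pH 7.5, with NP40, BSA and poly(dA-dT) competitor. Detection used anti-MAX and secondary antibodies with a 543 nm scan.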
On to “CCGGCTGAAGACCAGTATTAATAGCTAAGATTACTATATCGACG”, for which the binding signal was 0.106 log2 normalized fluorescence.
With “CCGGCTCCAACGTGGTATTAATAGCTAAGATTACTATATCGACG” the figure was 0.579 log2 normalized fluorescence; with “CCGGCTGACTGGTCGTATTAATAGCTAAGATTACTATATCGACG”, 0.229 log2 normalized fluorescence; with “CCGGCTGAATCAATGTATTAATAGCTAAGATTACTATATCGACG”, 0.252 log2 normalized fluorescence.
With “CCGGCAGCTACGTGGTATTAATAGCTAAGATTACTATATCGACG” the figure was 0.389 log2 normalized fluorescence.
Take “CCGGCCGCCACGTGGTATTAATAGCTAAGATTACTATATCGACG”: the binding signal is 0.88 log2 normalized fluorescence.
Consider “CCGGCTAGCACGTGGCATTAATAGCTAAGATTACTATATCGACG”, for which the binding signal is 0.803 log2 normalized fluorescence.
On to “CCGGCTGTCACGTGATATTAATAGCTAAGATTACTATATCGACG”, for which the binding signal was 0.587 log2 normalized fluorescence.
With “CCGGCTGACACGTGATATTAATAGCTAAGATTACTATATCGACG”, the binding signal was 0.522 log2 normalized fluorescence.
With “CCGGCGCGCACGTGGTATTAATAGCTAAGATTACTATATCGACG” the figure was 0.813 log2 normalized fluorescence.
“CCGGCTGACACGTGCAGTTAATAGCTAAGATTACTATATCGACG”: the binding signal was 0.746 log2 normalized fluorescence.
In the case of “CCGGCTGAGGGTAGGTATTAATAGCTAAGATTACTATATCGACG”, the binding signal is 0.0237 log2 normalized fluorescence.
“CCGGCTGACACGTGTGGTTAATAGCTAAGATTACTATATCGACG”: the binding signal was 0.792 log2 normalized fluorescence.
With “CCGGCTGATGCGCAGTATTAATAGCTAAGATTACTATATCGACG” the figure was 0.0262 log2 normalized fluorescence; with “CCGGCTGCCACGTGCTTTTAATAGCTAAGATTACTATATCGACG”, 0.652 log2 normalized fluorescence; with “CCGGCTGAAGGGTGGTATTAATAGCTAAGATTACTATATCGACG”, 0.18 log2 normalized fluorescence.
For “CCGGCCCACACGTGGTATTAATAGCTAAGATTACTATATCGACG”, the binding signal was 0.945 log2 normalized fluorescence.
“CCGGCTGACACGTGTACTTAATAGCTAAGATTACTATATCGACG”: the binding signal was 0.823 log2 normalized fluorescence.
With “CCGGCCGACACGTGGTATTAATAGCTAAGATTACTATATCGACG” the figure was 1.07 log2 normalized fluorescence.
As to “CCGGCTGACACGTGAATTTAATAGCTAAGATTACTATATCGACG”, the binding signal is 0.712 log2 normalized fluorescence.
With “CCGGCTGCCACGTAGTGTTAATAGCTAAGATTACTATATCGACG” the figure was 0.23 log2 normalized fluorescence.
With “CCGGCCGACACGTTGTTTTAATAGCTAAGATTACTATATCGACG” the figure was 0.661 log2 normalized fluorescence.
As to “CCGGCTGGCACGTGGCATTAATAGCTAAGATTACTATATCGACG”, the binding signal was 0.721 log2 normalized fluorescence.
With “CCGGCTGACACGCGGTCTTAATAGCTAAGATTACTATATCGACG” the figure was 1.03 log2 normalized fluorescence.
In the case of “CCGGCAGCCACGTGGTATTAATAGCTAAGATTACTATATCGACG” it was 0.908 log2 normalized fluorescence; in that of “CCGGCTGACCTCCCGTATTAATAGCTAAGATTACTATATCGACG”, 0.167 log2 normalized fluorescence.
As for “CCGGCTCATACGTGGTATTAATAGCTAAGATTACTATATCGACG”, the binding signal was 0.558 log2 normalized fluorescence.
Take “CCGGCTGACGGATGGTATTAATAGCTAAGATTACTATATCGACG”: the binding signal is 0.302 log2 normalized fluorescence.
Regarding “CCGGCCCTCACGTGGTATTAATAGCTAAGATTACTATATCGACG”, the binding signal was 0.828 log2 normalized fluorescence.
With “CCGGCTGACACACGGTCTTAATAGCTAAGATTACTATATCGACG”, the binding signal is 0.354 log2 normalized fluorescence.
As to “CCGGCTGACACGTGACCTTAATAGCTAAGATTACTATATCGACG”, the binding signal is 0.633 log2 normalized fluorescence.
In the case of “CCGGCTGAACAAGGGTATTAATAGCTAAGATTACTATATCGACG”, the binding signal is 0.093 log2 normalized fluorescence.
In the case of “CCGGCTGAGACGCGGTTTTAATAGCTAAGATTACTATATCGACG” it was 0.131 log2 normalized fluorescence.
For “CCGGCTTACACGTGGGATTAATAGCTAAGATTACTATATCGACG”, the binding signal is 0.81 log2 normalized fluorescence.
With “CCGGCTGAGGCCCCGTATTAATAGCTAAGATTACTATATCGACG” the figure was 0.00137 log2 normalized fluorescence; with “CCGGCTAACACGTGCTTTTAATAGCTAAGATTACTATATCGACG”, 0.969 log2 normalized fluorescence.
Regarding “CCGGCTCCCACGTGGTATTAATAGCTAAGATTACTATATCGACG”, the binding signal was 0.763 log2 normalized fluorescence.
Take “CCGGCTCGCACGTGGTATTAATAGCTAAGATTACTATATCGACG”: the binding signal was 0.665 log2 normalized fluorescence.
With “CCGGCTGAGGTCGCGTATTAATAGCTAAGATTACTATATCGACG”, the binding signal is 0.0221 log2 normalized fluorescence.
With “CCGGCGGACACGAGGTATTAATAGCTAAGATTACTATATCGACG” the figure was 0.562 log2 normalized fluorescence; with “CCGGCTGAAGAGGGGTATTAATAGCTAAGATTACTATATCGACG”, 0.288 log2 normalized fluorescence.
With “CCGGCAGACACGAGGTTTTAATAGCTAAGATTACTATATCGACG” the figure was 0.64 log2 normalized fluorescence.
As to “CCGGCTGACACGTGTTTTTAATAGCTAAGATTACTATATCGACG”, the binding signal was 0.847 log2 normalized fluorescence.
In the case of “CCGGCTTACACGTGGTCTTAATAGCTAAGATTACTATATCGACG” it was 0.679 log2 normalized fluorescence; in that of “CCGGCTGACTTCAGGTATTAATAGCTAAGATTACTATATCGACG”, 0.148 log2 normalized fluorescence; in that of “CCGGCTTACAAGTGTTATTAATAGCTAAGATTACTATATCGACG”, 0.479 log2 normalized fluorescence.
As to “CCGGCTGATACAGTGTATTAATAGCTAAGATTACTATATCGACG”, the binding signal was 0.0568 log2 normalized fluorescence.
As to “CCGGCTGAGCAACTGTATTAATAGCTAAGATTACTATATCGACG”, the binding signal was 0.128 log2 normalized fluorescence.
With “CCGGCTGAGCATATGTATTAATAGCTAAGATTACTATATCGACG” the figure was 0.395 log2 normalized fluorescence; with “CCGGCTAGCACGTGTTTTTAATAGCTAAGATTACTATATCGACG”, 0.813 log2 normalized fluorescence; with “CCGGCTGTCACGTGTTCTTAATAGCTAAGATTACTATATCGACG”, 0.848 log2 normalized fluorescence.
As to “CCGGCTGACGGCAGGTATTAATAGCTAAGATTACTATATCGACG”, the binding signal was -0.00507 log2 normalized fluorescence.
Turning to “CCGGCTACTATGCCATGTTAATAGCTAAGATTACTATATCGACG”, the binding signal was 0.159 log2 normalized fluorescence.
Turning to “CCGGCTGAGTCGGGGTATTAATAGCTAAGATTACTATATCGACG”, the binding signal was 0.126 log2 normalized fluorescence.
In the case of “CCGGCTGACCCGTGGTTTTAATAGCTAAGATTACTATATCGACG” it was 0.466 log2 normalized fluorescence; in that of “CCGGCTGAAGGCGTGTATTAATAGCTAAGATTACTATATCGACG”, 0.409 log2 normalized fluorescence.
In the case of “CCGGCTGACCCCGTGTATTAATAGCTAAGATTACTATATCGACG” it was 0.42 log2 normalized fluorescence; in that of “CCGGCTGACACGTGCCTTTAATAGCTAAGATTACTATATCGACG”, 0.722 log2 normalized fluorescence.
Turning to “CCGGCTCAGACGTGGTATTAATAGCTAAGATTACTATATCGACG”, the binding signal is 0.391 log2 normalized fluorescence.
With “CCGGCCGACACGTGGGCTTAATAGCTAAGATTACTATATCGACG”, the binding signal was 0.893 log2 normalized fluorescence.
As to “CCGGCAGAGACGTGGTATTAATAGCTAAGATTACTATATCGACG”, the binding signal was 0.387 log2 normalized fluorescence.
With “CCGGCTGACACGTTGCATTAATAGCTAAGATTACTATATCGACG” the figure was 0.792 log2 normalized fluorescence; with “CCGGCAGACACATGGTATTAATAGCTAAGATTACTATATCGACG”, 0.834 log2 normalized fluorescence.
Take “CCGGCTGACACGTGTGTTTAATAGCTAAGATTACTATATCGACG”: the binding signal was 0.7 log2 normalized fluorescence.
For the sequence “CCGGCGTACACGTGGTCTTAATAGCTAAGATTACTATATCGACG”, the binding signal was 0.89 log2 normalized fluorescence.
With “CCGGCTGAGTGAGTGTATTAATAGCTAAGATTACTATATCGACG” the figure was 0.08 log2 normalized fluorescence; with “CCGGCTGACCTGACGTATTAATAGCTAAGATTACTATATCGACG”, 0.202 log2 normalized fluorescence.
With “CCGGCTGATGTATCGTATTAATAGCTAAGATTACTATATCGACG” the figure was 0.124 log2 normalized fluorescence.
